SMILES strings stand for the structures. In all, about 39,000 compounds went through this assay and about 3,300 (8.5%) were called active. The sample as a whole holds a higher share of actives than the screen did.

In the assay the test system is HepG2. The assay is described as follows: cytotoxicity call (relative viability < 0.9). Particulars: 10 µM.
For the compound `Cc1ccc(S(=O)(=O)N(C)C[C@H]2Oc3ccc(NS(=O)(=O)c4cn(C)cn4)cc3CC(=O)N([C@@H](C)CO)C[C@@H]2C)cc1`, the cytotoxicity call was “inactive”. The entry for `Cc1ccc(S(=O)(=O)Nc2ccc3c(c2)CC(=O)N([C@@H](C)CO)C[C@@H](C)[C@H](CN(C)Cc2ccc(C(F)(F)F)cc2)O3)cc1` is “inactive”. The entry for `COc1ccc(NC(=O)Nc2ccc3c(c2)C(=O)N([C@H](C)CO)C[C@H](C)[C@H](CN(C)Cc2ccc(-c4ccccc4)cc2)O3)cc1` is “active”; for `N#Cc1ccc[nH]c1=O` it is “inactive”. Regarding `N=C(N)NCCCCN.O=S(=O)(O)O`, the cytotoxicity call is “inactive”. The entry for `C[C@H](CO)N1C[C@H](C)[C@H](CN(C)C(=O)Nc2ccc(C(F)(F)F)cc2)Oc2c(NC(=O)Nc3ccccc3)cccc2C1=O` is “inactive”. Turning to `O=C(C[C@@H]1C[C@H]2c3cc(NC(=O)c4ccc5c(c4)OCO5)ccc3O[C@H]2[C@H](CO)O1)NCCc1ccccc1`, the cytotoxicity call was “inactive”. With `CCOC(=O)[C@H]1CSCCN1`, the cytotoxicity call was “inactive”. As to `COc1ccc(C#Cc2ccc([C@H]3[C@@H](CO)N4CCCCN(S(=O)(=O)c5cn(C)cn5)C[C@H]34)cc2)cc1`, the cytotoxicity call is “inactive”. As to `COc1ccccc1CNC(=O)C[C@H]1CC[C@H]2[C@@H](COC[C@H](O)CN2C(=O)Nc2ccc(F)cc2)O1`, the cytotoxicity call was “active”. The result for `CC(C)(C[C@H]1CN(S(=O)(=O)c2cccc(C(F)(F)F)c2)c2cc(-c3cc(F)cc(OC(F)F)c3)ccc2O1)C(=O)O` reads “inactive”; that for `COc1ccc(S(=O)(=O)N[C@H]2C=C[C@H](CC(=O)NCCc3ccncc3)O[C@@H]2CO)cc1`, “inactive”. In the case of `COc1ccc2cc(-c3cc(-c4cc(Cl)cc(Cl)c4)nn3[C@@H](C)c3ccc(C(=O)NCCC(=O)O)cc3)ccc2c1`, the cytotoxicity call was “inactive”.

For `C[C@@H]1CCCCO[C@@H](CN(C)S(=O)(=O)c2ccc(F)cc2)[C@H](C)CN([C@H](C)CO)C(=O)c2cc(NC(=O)NC3CCCCC3)ccc2O1`, the cytotoxicity call was “active”. The result for `Cc1ccc(S(=O)(=O)N[C@H]2C=C[C@@H](CC(=O)NCCN3CCCCC3)O[C@@H]2CO)cc1` reads “inactive”; that for `C[C@@H]1CN([C@H](C)CO)C(=O)c2cc(NC(=O)C3CCCCC3)ccc2O[C@@H](C)CCCCO[C@@H]1CN(C)Cc1ccc(Cl)c(Cl)c1`, “inactive”.

Turning to `C=CCC[C@@H](Cc1ccc(F)cc1)C(=O)OC[C@H](Cc1c[nH]c2ccccc12)NC(=O)[C@@H](CC=C)CC(=O)N[C@H](CO)Cc1ccccc1`, the cytotoxicity call is “inactive”. For `Cc1cccc(NC(=O)CN2C(=O)CNC2=O)c1`, the cytotoxicity call was “inactive”. Take `COc1c(O)cc2oc3cc(O)c(CC=C(C)C)c(O)c3c(=O)c2c1CC=C(C)C` [alpha-MANGOSTIN ]: the cytotoxicity call was “active”. The entry for `C[C@@H]1CCCCO[C@@H](CN(C)C(=O)Nc2ccc3c(c2)OCO3)[C@@H](C)CN([C@H](C)CO)C(=O)c2cc(NC(=O)Nc3ccccc3)ccc2O1` is “inactive”; for `C[C@@H]1CN([C@H](C)CO)C(=O)c2cc(NC(=O)Cn3cnnn3)ccc2O[C@@H]1CN(C)S(=O)(=O)c1cccs1` it is “inactive”; for `O=C(O)C[C@H]1CC[C@@H]2[C@H](COC[C@@H](O)CN2S(=O)(=O)c2ccc(F)cc2)O1` it is “inactive”. Take `CC1CCC2(C)C(C=O)=CCCC2C1(C)CC1OC(O)C(=O)C12CO2` (centres undefined): the cytotoxicity call was “active”.

For the compound `CCCC(=O)Nc1ccc2c(c1)C(=O)N(C)C[C@@H](OC)[C@H](C)CN(S(=O)(=O)c1cn(C)cn1)[C@H](C)CO2`, the cytotoxicity call is “inactive”. The entry for `CCCCC(=O)C1CCC(c2ccc(Cl)cc2)CC1` (centres undefined) is “inactive”; for `Cc1ccc(S(=O)(=O)Nc2ccc3c(c2)CC(=O)N([C@H](C)CO)C[C@@H](C)[C@@H](CN(C)Cc2ccncc2)O3)cc1` it is “active”; for `Nc1cccc(OCc2ccccc2)c1` it is “inactive”. Turning to `C[C@@H]1CN([C@H](C)CO)C(=O)Cc2cc(NC(=O)c3ccncc3)ccc2O[C@@H]1CN(C)S(=O)(=O)c1ccc(Cl)cc1`, the cytotoxicity call was “inactive”. The result for `C[C@@H]1CC=CC[C@H](c2cccc(Cl)c2)NC(=O)[C@@H](Cc2ccccc2)N(C)C(=O)c2ccccc2O1` reads “inactive”; that for `C[C@@H]1CN([C@@H](C)CO)C(=O)c2cccc(NC(=O)Nc3ccc(F)cc3)c2O[C@@H]1CN(C)Cc1ccc(Cl)c(Cl)c1`, “inactive”.

Turning to `CC(C)CC#Cc1ccc2c(c1)O[C@@H](CN(C)C(=O)c1cccnc1)[C@H](C)CN([C@H](C)CO)S2(=O)=O`, the cytotoxicity call was “inactive”. Regarding `C[C@H](CO)N1C[C@H](C)[C@@H](CN(C)Cc2ccc(Cl)c(Cl)c2)OCCCC[C@H](C)Oc2ccc(NC(=O)c3ccccc3)cc2C1=O`, the cytotoxicity call is “inactive”. The result for `C[C@@H]1CN([C@H](C)CO)C(=O)c2cc(NC(=O)Nc3ccc(C(F)(F)F)cc3)ccc2O[C@H]1CN(C)Cc1ccccc1` reads “active”; that for `C[C@@H]1CN([C@@H](C)CO)S(=O)(=O)c2ccc(C#CCN(C)C)cc2O[C@H]1CN(C)Cc1ccc2c(c1)OCO2`, “inactive”; that for `C[C@@H]1CN([C@H](C)CO)S(=O)(=O)c2ccc(C#CC3(O)CCCC3)cc2O[C@@H]1CN(C)C(=O)c1ccccc1`, “inactive”. The result for `COc1ccc(CN(C)C[C@@H]2Oc3ccc(NS(=O)(=O)c4cn(C)cn4)cc3CC(=O)N([C@@H](C)CO)C[C@@H]2C)cc1` reads “inactive”. The result for `C[C@H]1CN([C@@H](C)CO)C(=O)c2cc(NC(=O)Nc3ccc(F)cc3)ccc2O[C@H]1CN(C)Cc1ccc(Cl)c(Cl)c1` reads “inactive”; that for `Cl.O=C1CC2(CCCC2)CC(=O)N1CCCCN1CCN(c2ncccn2)CC1`, “active”.

With `CON=C1CC2(CC3CC(CC=C(C)CC(C)C=CC=C4COC5C(O)C(C)=CC(C(=O)O3)C45O)O2)OC(C(C)=CC(C)C)C1C` (centres undefined), the cytotoxicity call is “active”. As for `CC(=O)n1cc([C@H]2C=C(C(=O)N3CCN(C)CC3)O[C@@H](OCc3ccc(CO)cc3)C2)c2ccccc21`, the cytotoxicity call was “inactive”. The result for `C[C@H]1CN([C@@H](C)CO)C(=O)CCCn2cc(nn2)CO[C@H]1CN(C)S(=O)(=O)c1ccc(-c2ccccc2)cc1` reads “inactive”.

Consider `COc1ccc(S(=O)(=O)N(C)C[C@@H]2OCCCC[C@@H](C)Oc3ccc(NC(=O)C4CCCCC4)cc3C(=O)N([C@@H](C)CO)C[C@@H]2C)cc1`, for which the cytotoxicity call is “inactive”. For `C[C@H](CO)N1C[C@H](C)[C@H](CN(C)Cc2ccc(Cl)c(Cl)c2)Oc2c(NC(=O)Nc3ccc(C(F)(F)F)cc3)cccc2C1=O`, the cytotoxicity call was “inactive”. For the compound `C[C@H](CO)N1C[C@H](C)[C@H](CN(C)Cc2ccc(Cl)c(Cl)c2)Oc2ccc(NS(=O)(=O)c3ccccc3)cc2CC1=O`, the cytotoxicity call is “inactive”. The entry for `Cc1noc(C)c1NC(=O)Nc1ccc2c(c1)C(=O)N([C@H](C)CO)C[C@H](C)[C@@H](CN(C)CC1CCCCC1)OCCCC[C@H](C)O2` is “inactive”. The entry for `O=C(C[C@@H]1C=C[C@@H](NC(=O)C2CCC2)[C@H](CO)O1)NCCCN1CCOCC1` is “inactive”; for `C[C@H]1CN([C@@H](C)CO)C(=O)c2cc(NS(=O)(=O)c3cccs3)ccc2O[C@@H]1CN(C)Cc1ccc(Oc2ccccc2)cc1` it is “inactive”; for `C[C@H](CO)N1C[C@H](C)[C@H](CN(C)Cc2ccc(C(F)(F)F)cc2)Oc2ccc(NC(=O)NC3CCCCC3)cc2C1=O` it is “inactive”. For the compound `COc1ccc(S(=O)(=O)Nc2ccc3c(c2)CC(=O)N([C@@H](C)CO)C[C@H](C)[C@@H](CN(C)C(=O)NC(C)C)O3)cc1`, the cytotoxicity call was “inactive”. The result for `C[C@@H]1CN([C@@H](C)CO)C(=O)c2cc(NC(=O)NC3CCCCC3)ccc2O[C@@H](C)CCCCO[C@@H]1CN(C)Cc1ccc(C(F)(F)F)cc1` reads “inactive”; that for `C[C@@H]1CN([C@@H](C)CO)C(=O)c2cc(NC(=O)Nc3ccc(F)cc3)ccc2O[C@@H]1CN(C)Cc1ccc(-c2ccccc2)cc1`, “active”.

Regarding `C[C@H]1CCCCO[C@H](CN(C)C(=O)Nc2cccc3ccccc23)[C@@H](C)CN([C@@H](C)CO)C(=O)c2cc(NS(=O)(=O)c3cn(C)cn3)ccc2O1`, the cytotoxicity call is “inactive”.

As for `C[C@H]1CN([C@@H](C)CO)C(=O)Cc2cc(NC(=O)CCC(F)(F)F)ccc2O[C@@H]1CN(C)S(=O)(=O)c1ccccc1`, the cytotoxicity call is “inactive”.

As to `C[C@H]1CN([C@@H](C)CO)C(=O)c2cccc(NS(=O)(=O)c3ccc(F)cc3)c2O[C@@H]1CN(C)C(=O)Nc1ccc(C(F)(F)F)cc1`, the cytotoxicity call is “inactive”.

For the compound `COc1ccc2c3c([nH]c2c1)[C@H](CO)N(Cc1cc(ccc1F)F)C[C@]13CCN(CC1)C(=O)CN(C)C`, the cytotoxicity call was “inactive”.

As to `C[C@H]1CN([C@@H](C)CO)C(=O)c2cc(NC(=O)C3CCCCC3)ccc2O[C@H]1CN(C)Cc1ccc(-c2ccccc2)cc1`, the cytotoxicity call is “active”. Regarding `Cc1cccc(Oc2ccc(NC(=O)C3CCC(C)CC3)cc2)c1` (centres undefined), the cytotoxicity call is “inactive”.

`C[C@@H]1CN([C@@H](C)CO)C(=O)Cc2cc(NS(=O)(=O)c3ccccc3)ccc2O[C@H]1CN(C)Cc1ccc(-c2ccccc2)cc1`: the cytotoxicity call was “inactive”.

Turning to `CCC(C)C(=O)OC1CCC=C2C=CC(C)C(CCC3CC(O)CC(=O)O3)C21` (centres undefined), the cytotoxicity call was “active”.

(Values after the antibiotic and cytotoxicity screens of Wong et al. (2023).)
